The full ranking holds about 18,000 sequences; the median of “log2 normalized intensity” is about 0.39, and the highest 2% start at about 6.6. Many of the other results were omitted from the sample, so the highest values are more common in it than they were.

For this assay, the target named is T1, HNF4alpha2 (COS-7 nuclear extract) (Homo sapiens, UniProt P41235 1-474).
T1 sequence: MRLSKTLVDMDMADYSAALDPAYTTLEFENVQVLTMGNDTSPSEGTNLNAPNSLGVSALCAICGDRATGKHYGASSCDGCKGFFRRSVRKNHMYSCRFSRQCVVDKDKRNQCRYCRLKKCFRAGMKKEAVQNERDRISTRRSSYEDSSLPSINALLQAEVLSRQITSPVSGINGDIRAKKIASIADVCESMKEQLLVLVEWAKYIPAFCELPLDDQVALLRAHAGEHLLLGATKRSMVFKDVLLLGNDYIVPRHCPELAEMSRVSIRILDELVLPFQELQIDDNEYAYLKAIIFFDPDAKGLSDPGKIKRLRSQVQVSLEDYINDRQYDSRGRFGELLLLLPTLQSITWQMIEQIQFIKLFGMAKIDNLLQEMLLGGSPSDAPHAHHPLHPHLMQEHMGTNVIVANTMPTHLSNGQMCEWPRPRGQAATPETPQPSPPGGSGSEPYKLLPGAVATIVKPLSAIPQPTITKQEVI
The experiment in a line: protein-binding microarray; COS-7 nuclear extract on double-stranded Agilent 4x180k PBM; binding buffer, salt, pH and temperature not given in the material; high values mean tight binding. The note with it: chain copies: 2; label: 3' end of strand 1 on the slide; dsDNA, one strand shown. In short, it runs like this: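 Nuclear extracts came from COS-7 cells transiently transfected by CaPO4 with a human HNF4α isoform expression vector. They were applied to a custom Agilent SurePrint G3 4x180k array of ~60-nt oligonucleotides, made double-stranded, with ~44,000 test sequences spotted in quadruplicate. Bound HNF4α was imaged at 2-µm resolution on an Agilent G2565CA scanner. Binding signal was taken as background-corrected, normalized gProcessedSignal from Agilent software.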
“ATATTAACCTTTGCCCCAGCTGTCACCCAGGCCTAGGGAGATTAGAGTATCGGTCGA”: the binding signal was 5.03 log2 normalized intensity.
Consider “TTTGCCATTTGGAGAGAGTTTGGCCCCAGTGCCTAGGGAGATTAGAGTATCGGTCGA”, for which the binding signal came to 2.44 log2 normalized intensity.
The result for “TTCTGCCTTATCAGCGGCCCTGTGCTGCCCGCCTAGGGAGATTAGAGTATCGGTCGA” reads 0.0914 log2 normalized intensity.
Regarding “ACCTTTGCCCTGGATCTTGAAGCAGAAAACGCCTAGGGAGATTAGAGTATCGGTCGA”, the binding signal was 1.58 log2 normalized intensity.
Regarding “TCAGCCCACAGGTCAATCCAGGTTGCTGCCGCCTAGGGAGATTAGAGTATCGGTCGA”, the binding signal stood at -0.646 log2 normalized intensity.
For “TGGCTGGCGGCTAGTGTACAGGTGACCTTTGCCTAGGGAGATTAGAGTATCGGTCGA”, the binding signal came to 7.2 log2 normalized intensity.
The result for “ACTGACCTTTGAGAGTCAACACTGAAATAGGCCTAGGGAGATTAGAGTATCGGTCGA” reads 1.42 log2 normalized intensity; that for “GGACTTCGAATGGTATGCTAGAGTACTTGGGCCTAGGGAGATTAGAGTATCGGTCGA”, 1.23 log2 normalized intensity.
Turning to “CAAAGGTCATAATTTGATCCAGTGTGCAAAGCCTAGGGAGATTAGAGTATCGGTCGA”, the binding signal stood at 3.35 log2 normalized intensity.
In the case of “GCCAATTCAGCAAACAAAGGCACTTCTCTCGCCTAGGGAGATTAGAGTATCGGTCGA”, the binding signal was -0.96 log2 normalized intensity.
Turning to “CCCCCTTTTGCTTTCCGTTAGGCTACAGTGGCCTAGGGAGATTAGAGTATCGGTCGA”, the binding signal was determined as 1.03 log2 normalized intensity.
As for “GCTGTCTACTCTGGGGGTCAGCAATGGTAAGCCTAGGGAGATTAGAGTATCGGTCGA”, the binding signal came to 1.8 log2 normalized intensity.
For the sequence “GTTGGACTTTGGACCTTTGTGTGTGTGTGTGCCTAGGGAGATTAGAGTATCGGTCGA”, the binding signal amounted to 7.93 log2 normalized intensity.
For the sequence “GAATTTCATTTTGCTCTTTGTTCAGATACAGCCTAGGGAGATTAGAGTATCGGTCGA”, the binding signal amounted to 1.33 log2 normalized intensity.
Take “AAGTATCTCGGTCAAACCTTTGACCCTTTAGCCTAGGGAGATTAGAGTATCGGTCGA”: the binding signal was 6.7 log2 normalized intensity.
Regarding “GGCGCCGCTCTGAGTGACCTTTCACCCGCGGCCTAGGGAGATTAGAGTATCGGTCGA”, the binding signal is 6.81 log2 normalized intensity.
For “TTTCCCCGTCCCAAGCTGAGGTCTGGTGTCGCCTAGGGAGATTAGAGTATCGGTCGA”, the binding signal is 2.59 log2 normalized intensity.
As to “CTCTTTAGGCTGGACTCTGACCCATTCCTTGCCTAGGGAGATTAGAGTATCGGTCGA”, the binding signal was 5.23 log2 normalized intensity.
For “CTATGGAACATGGACTTTGAACCTCTCTTCGCCTAGGGAGATTAGAGTATCGGTCGA”, the binding signal came out at 8.15 log2 normalized intensity.
For “GACTCAGAAAAATATGTGGACTTCAAAGGTGCCTAGGGAGATTAGAGTATCGGTCGA”, the binding signal was found to be 1.29 log2 normalized intensity.
Take “CCCATCGACCTTTGCTCCCGACTCTGAGGCGCCTAGGGAGATTAGAGTATCGGTCGA”: the binding signal came to 5.07 log2 normalized intensity.
For “ATTCCTAAGTTCCAAAGGCCATCCACATTCGCCTAGGGAGATTAGAGTATCGGTCGA”, the binding signal turned out to be 1.84 log2 normalized intensity.
Consider “CTGCTTGATAGCCATCTGGTGGACTTTGCTGCCTAGGGAGATTAGAGTATCGGTCGA”, for which the binding signal was 5.26 log2 normalized intensity.
In the case of “GCAGATGTGTCTTTATAACAGACTGTAGGCGCCTAGGGAGATTAGAGTATCGGTCGA”, the binding signal was 0.596 log2 normalized intensity.
“TCAGTTTGGCTCTTATGTCCCTCCTGACCTGCCTAGGGAGATTAGAGTATCGGTCGA”: the binding signal is 3.25 log2 normalized intensity.
Turning to “CGGGTGAAGGTTAAATAGCTCATTAAGCTTGCCTAGGGAGATTAGAGTATCGGTCGA”, the binding signal came out at -0.974 log2 normalized intensity.
As for “CTCTCGGGCCAGCTGTACAAATAAAGGATGGCCTAGGGAGATTAGAGTATCGGTCGA”, the binding signal amounted to -0.146 log2 normalized intensity.
Take “ATTGGCTTGGCTGTGTCCCTTGACCAAAGGGCCTAGGGAGATTAGAGTATCGGTCGA”: the binding signal amounted to 2.07 log2 normalized intensity.
Take “GTGAGGCATCTGGACCATTGCTGACCTTGCGCCTAGGGAGATTAGAGTATCGGTCGA”: the binding signal is 3.01 log2 normalized intensity.
Regarding “TGCCCTTTGCCTGGTGATCTTTGTTAGACCGCCTAGGGAGATTAGAGTATCGGTCGA”, the binding signal is 2.7 log2 normalized intensity.
The result for “AGAAATCCACACAGCACTGACCTTTGAGAGGCCTAGGGAGATTAGAGTATCGGTCGA” reads 4.92 log2 normalized intensity; that for “TTGCCCCTTTGACCCTCGGGCCTCCCTAGAGCCTAGGGAGATTAGAGTATCGGTCGA”, 3.97 log2 normalized intensity.
Regarding “CTCTGATCCTAGTCTTTGCCCCACTGCAAGGCCTAGGGAGATTAGAGTATCGGTCGA”, the binding signal amounted to 2.95 log2 normalized intensity.
Turning to “CTGGTGTAGTGGGGAGGGCATGGACTTTGGGCCTAGGGAGATTAGAGTATCGGTCGA”, the binding signal is 5.45 log2 normalized intensity.
“GTCTGTTGACCTTTGGCCAAGGGCAGTGTTGCCTAGGGAGATTAGAGTATCGGTCGA”: the binding signal stood at 6.71 log2 normalized intensity.
Consider “GTAGTGGGGAGGGCATGGACTTTGGAATTAGCCTAGGGAGATTAGAGTATCGGTCGA”, for which the binding signal is 7.37 log2 normalized intensity.
Take “GGGTTTGTTTTTTGCCCTTTGTACCCACACGCCTAGGGAGATTAGAGTATCGGTCGA”: the binding signal came to 7.67 log2 normalized intensity.
The result for “GCCACGGTCAGCAATGTGGACTTTGTCCTGGCCTAGGGAGATTAGAGTATCGGTCGA” reads 9.67 log2 normalized intensity; that for “GGTATGTTTGTGATATTGTGAAATATATATGCCTAGGGAGATTAGAGTATCGGTCGA”, 2.03 log2 normalized intensity.
With “ATGCCCCATGGTAAGAACTACAGTTGACCTGCCTAGGGAGATTAGAGTATCGGTCGA”, the binding signal worked out at 4.18 log2 normalized intensity.
“CTGGGGCCACCCTCCTCTCTGGGTCAAAGGGCCTAGGGAGATTAGAGTATCGGTCGA”: the binding signal worked out at 4.74 log2 normalized intensity.
As to “CCAGGGACTTTGAACACTTCTTTGTTACTTGCCTAGGGAGATTAGAGTATCGGTCGA”, the binding signal is 2.44 log2 normalized intensity.
Turning to “AGTCCAGACAAGTCCCAAGTATTTTCAGCCGCCTAGGGAGATTAGAGTATCGGTCGA”, the binding signal stood at -0.962 log2 normalized intensity.
As for “AGGGTGTTGTGGAATGTGCTTGGACCTGCTGCCTAGGGAGATTAGAGTATCGGTCGA”, the figure is 1.99 log2 normalized intensity.
For the sequence “CCTCTGCATTTGCTCCCTGACTTGGTTTACGCCTAGGGAGATTAGAGTATCGGTCGA”, the binding signal amounted to 1.67 log2 normalized intensity.
As for “CTGAGGAAGTGCTGACCTTTGGTCTAAACCGCCTAGGGAGATTAGAGTATCGGTCGA”, the binding signal turned out to be 6.27 log2 normalized intensity.
For the sequence “CTCATGTGGTCCTAAGACTGACCTTTGATCGCCTAGGGAGATTAGAGTATCGGTCGA”, the binding signal came to 10.1 log2 normalized intensity.

The values above are taken from paper PMC10726135, “HNF4α isoforms regulate the circadian balance between carbohydrate and lipid metabolism in the liver”.
